An excerpt weighted towards active compounds, which were near 9.2% of everything screened.
HTT aggregate: qHTS Multiplex Assay to Identify Dual Action Probes in a Cell Model of Huntington: Aggregate Formation (GFP) | PC12 HttQ103-GFP aggregates, Acumen cytometry, 40 h | Potency, µM (highest dose often 46.1 µM), actives largely listed as inhibitors | 220,000 compounds, 1.1% hits; active = well fitted curve in the direction sought with a large enough effect; inconclusive = small, poorly fitted or top-dose-only effect, or another doubt; inactive = no such curve, though single readings can be large; an effect the other way counts as inactive or inconclusive; note: nearly all actives have a fitted effect of over 60% in size
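Huntingtin Q103 exon 1–GFP aggregates in induced PC12 cells (100 nM tebufenozide) were quantified by cytometry from lysates, with compounds dosed in titration.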
ALDH1A1 block: qHTS Assay for Inhibitors of Aldehyde Dehydrogenase 1 (ALDH1A1); Potency, µM (highest dose often 75.3 µM), actives largely listed as inhibitors; Aldehyde dehydrogenase 1A1 (Homo sapiens), P00352; 220,000 compounds, 7.3% hits; Purified ALDH1A1, NADH fluorescence, propionaldehyde substrate; AID 1030, 2008
JMJD2E inh: qHTS Assay for Inhibitors of Human Jumonji Domain Containing 2E (JMJD2E) | Potency, µM (top dose mostly 57.1 µM), hits mostly inhibitors | Lysine-specific demethylase 4E (Homo sapiens), B2RXH2 | JMJD2E catalytic domain, FDH-coupled NADH fluorescence (FDH is formaldehyde dehydrogenase) | 230,000 compounds, 1.6% hits; note: nearly all actives have a fitted effect of over 50% in size
Target sequence (B2RXH2 1-337 limits assumed): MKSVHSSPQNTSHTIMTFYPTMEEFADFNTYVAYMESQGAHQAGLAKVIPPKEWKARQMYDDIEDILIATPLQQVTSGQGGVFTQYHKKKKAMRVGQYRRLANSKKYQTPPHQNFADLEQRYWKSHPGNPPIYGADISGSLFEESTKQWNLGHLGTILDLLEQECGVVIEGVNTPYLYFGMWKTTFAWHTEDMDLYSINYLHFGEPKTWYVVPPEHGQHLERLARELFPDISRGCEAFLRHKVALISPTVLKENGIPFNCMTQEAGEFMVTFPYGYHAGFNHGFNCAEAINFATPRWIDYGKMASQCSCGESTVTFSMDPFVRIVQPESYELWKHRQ
HPGD inh: qHTS Assay for Inhibitors of HPGD (15-Hydroxyprostaglandin Dehydrogenase). Potency, µM, usual class: inhibitors. 15-hydroxyprostaglandin dehydrogenase [NAD(+)] (Homo sapiens), P15428. purified HPGD, NADH fluorescence kinetic, PGE2 substrate. 150,000 compounds, 4.3% hits. AID 894, 2007
Target sequence (P15428 whole entry, looked up): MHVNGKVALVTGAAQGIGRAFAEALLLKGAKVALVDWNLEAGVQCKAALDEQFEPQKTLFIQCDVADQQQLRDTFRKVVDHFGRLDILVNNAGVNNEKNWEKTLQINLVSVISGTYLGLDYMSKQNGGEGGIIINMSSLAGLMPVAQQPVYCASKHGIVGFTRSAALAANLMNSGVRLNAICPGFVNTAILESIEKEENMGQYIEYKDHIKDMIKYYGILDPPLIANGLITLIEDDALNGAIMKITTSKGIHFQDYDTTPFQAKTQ
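NADH formation kinetics: reaction with 30 uM PGE2 and 1 mM NAD+ (final), 20 nM enzyme, Tris-HCl pH 8 with Tween 20, after 15 min compound preincubation at room temperature. Fluorescence change, last versus first of five reads.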
HTT ATP protect: qHTS Multiplex Assay to Identify Dual Action Probes in a Cell Model of Huntington: Cytoprotection (ATP) | PC12 HTT-Q103 induced, cytoprotection, ATP luminescence, 40 h | 230,000 compounds, 0.14% hits | AID 1471, 2008 | Potency, µM (top dose mostly 56.4 µM), most hits filed as activators; active = well fitted curve in the direction sought with a large enough effect; inconclusive = small, poorly fitted or top-dose-only effect, or another doubt; inactive = no such curve, though single readings can be large; an effect the other way counts as inactive or inconclusive; note: nearly all actives have a fitted effect of over 45% in size
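Stable PC12 Q103-GFP cells in serum-supplemented, phenol red-free DMEM; induction by tebufenozide at 100 nM final; compound dose series; cell viability quantified luminescently from ATP.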
LMNA splice mod: qHTS Assay for Modulators of Lamin A Splicing; Potency, µM (doses to about 46.1 µM), actives largely listed as inhibitors; 200,000 compounds, 0.01% hits; HeLa LMNA splicing GFP/RFP minigene ratio, 48 h; AID 1487, 2009; active = well fitted inhibition curve with a large enough effect in the signal ratio, with a control signal flat, not every such curve was filed as active; inconclusive = small, poorly fitted or top-dose-only effect, or effect the other way, or a change in a side signal; the % refers to the signal ratio
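S3 HeLa cells stably expressing lamin A-EGFP splicing minigene plus DsRed2, 600 cells/well, 48 h compound exposure at 37C. Laser-scanning cytometry; analysed as GFP (500-530 nm)/RFP (575-640 nm) total intensity ratio; 0.5% DMSO vehicle.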
Numbers stand for hits; [ ] = dose if it differs, or a comment. Unless noted, calls come from the whole dose curve; as a rule, active = well fitted inhibition curve with a large enough effect (not every such curve was filed as active); inconclusive = small, poorly fitted or top-dose-only effect, or another doubt; inactive = no such curve, though single readings can be large or run the other way.

Screening O=S(=O)(Nc1cccc(-c2ccc(N3CCCCC3)nn2)c1)c1ccc(Cl)s1 returned LMNA splice mod inactive.
CCn1c(SCc2cccc(F)c2)nc2c(c1=O)SCC2 was read as HTT aggregate inactive, ALDH1A1 block 14µM, JMJD2E inh inactive and HTT ATP protect inactive.
CCCn1c(-c2ccc(F)cc2)nc2c(N3CCN(CCn4ccnc4)CC3)nc(C)nc21 was read as ALDH1A1 block inactive, JMJD2E inh inconclusive, HPGD inh inactive and HTT ATP protect inactive.
Cc1cc(NC(=S)N(CCN2CCCCC2)Cc2ccco2)ccc1Cl was read as HTT aggregate inconclusive, ALDH1A1 block 7.9µM, JMJD2E inh inactive, HTT ATP protect inactive and LMNA splice mod inconclusive.
For Cc1ccc(S(=O)(=O)N2CCCOC2CNC(=O)C(=O)NCc2cccs2)cc1 (configuration not stated) the results were HTT aggregate inactive, ALDH1A1 block 11µM, JMJD2E inh inactive, HPGD inh inactive, HTT ATP protect inactive[10 µM] and LMNA splice mod inactive.
For Cc1cccc(N(Cc2cc3ccccc3[nH]c2=O)S(C)(=O)=O)c1 the results were HTT aggregate inactive, ALDH1A1 block 23.8µM, JMJD2E inh inactive and HTT ATP protect inactive.
Screening Cc1ccc(SCc2cc(=O)[nH]c(/N=C(\N)Nc3ccc(C)c(C)c3)n2)cc1 returned HTT aggregate inactive, ALDH1A1 block 8.91µM, JMJD2E inh inactive, HPGD inh inactive, HTT ATP protect inactive and LMNA splice mod inactive.
`Cc1ccc(S(=O)(=O)/N=C(/NC(=S)Nc2cccc(C)c2)c2ccccc2)cc1` gave HTT aggregate inactive, ALDH1A1 block 12.6µM, JMJD2E inh inactive, HPGD inh 20µM, HTT ATP protect inactive and LMNA splice mod inactive.
NNC(=O)c1ccc(N2CCCCCC2)c([N+](=O)[O-])c1 was read as HTT aggregate inconclusive, ALDH1A1 block 1.6µM, JMJD2E inh inactive, HTT ATP protect inactive and LMNA splice mod inactive.
For COC(=O)c1ccccc1NC(=O)CSc1nc(N)cc(N)n1 the results were HTT aggregate inactive, ALDH1A1 block 25µM, JMJD2E inh inactive, HPGD inh inactive, HTT ATP protect inactive and LMNA splice mod inactive.
`Cc1cccc(N2CCN(C(=O)c3ccc4nc(N5CCCCC5)sc4c3)CC2)c1C` gave HTT aggregate inactive[9.22 µM], JMJD2E inh inactive and HTT ATP protect inactive[10 µM].
For CC(=O)N1CCN(C2=NC(=O)/C(=C\c3cccs3)S2)CC1 the results were HTT aggregate inactive[9.22 µM], ALDH1A1 block inactive, JMJD2E inh inactive, HTT ATP protect inactive[10 µM] and LMNA splice mod inconclusive.
For Cc1onc(-c2ccccc2Cl)c1C(=O)NC(=S)NCCc1ccccc1 the results were HTT aggregate inactive, ALDH1A1 block inactive, JMJD2E inh inactive, HPGD inh inactive, HTT ATP protect inactive[0.074 µM] and LMNA splice mod inactive.
Screening Cc1cccc(CSCc2nnc(N)s2)c1 returned HTT aggregate inactive, ALDH1A1 block inconclusive, JMJD2E inh inactive, HPGD inh 28µM, HTT ATP protect inactive[10 µM] and LMNA splice mod inactive.
CN(C)c1ccc(C(=S)N2CCCCCC2)cc1 was read as HTT aggregate inactive, ALDH1A1 block inconclusive, JMJD2E inh inactive, HPGD inh 28µM, HTT ATP protect inactive and LMNA splice mod inactive.
For Cc1ccccc1Nc1nc(N)nc(CSc2nnnn2C)n1 the results were HTT aggregate inactive, ALDH1A1 block inactive, JMJD2E inh inactive, HTT ATP protect inactive and LMNA splice mod inactive[9.22 µM].
For Cc1cc(C(=S)N2CCOCC2)c(C)n1-c1ccc(F)cc1 the results were ALDH1A1 block 2.8µM and JMJD2E inh inactive.
`CCCCC1=CC2=CC(=O)C(C)(OC(=O)CC)C(=O)C2=CN1c1ccc(OC)cc1` (configuration not stated) gave HTT aggregate inactive[9.22 µM], ALDH1A1 block inactive[13.5 µM], JMJD2E inh inconclusive, HPGD inh inactive, HTT ATP protect inactive[10 µM] and LMNA splice mod inactive[9.22 µM].
For COc1ccccc1N1CCN(C(=O)CSc2nnc3c4ccccc4n(CC(=O)O)c3n2)CC1 the results were HTT aggregate inactive, ALDH1A1 block inactive, JMJD2E inh inactive, HPGD inh inactive, HTT ATP protect inactive[10 µM] and LMNA splice mod inactive.
Screening COc1ccc(NC(=S)N(CCc2c(C)[nH]c3ccccc23)Cc2cccnc2)cc1 returned HTT aggregate inactive, ALDH1A1 block inactive, JMJD2E inh inactive, HPGD inh inactive and LMNA splice mod inconclusive.
For COc1ccc(NC(=S)N/N=C/c2cccn2Cc2ccc(F)cc2)cc1 the results were HTT aggregate inactive, ALDH1A1 block 40µM, JMJD2E inh inactive, HTT ATP protect inactive and LMNA splice mod inactive.
For Clc1ccc(-c2nnc(C3CC3)o2)cc1 the results were HTT aggregate inactive[9.22 µM], JMJD2E inh inactive and HTT ATP protect inactive[10 µM].
For CCN(C(=O)c1cnc(N2CCN(c3ncccn3)CC2)c2ccccc12)c1cccc(Cl)c1 the results were HTT aggregate inconclusive, ALDH1A1 block inconclusive, JMJD2E inh inconclusive, HPGD inh inconclusive, HTT ATP protect inactive and LMNA splice mod inconclusive.
CC(C)N1CCC(N2CCN(C3CCCC3)CC2CCO)CC1 (configuration not stated) was read as HTT aggregate inactive[9.22 µM], ALDH1A1 block inactive, JMJD2E inh inactive, HTT ATP protect inactive[10 µM] and LMNA splice mod inactive.
Cc1ccc(-c2cnn(-c3cccc([N+](=O)[O-])c3)c2N)cc1 was read as HTT aggregate inconclusive, ALDH1A1 block inconclusive, JMJD2E inh inactive, HPGD inh 35µM, HTT ATP protect inactive and LMNA splice mod inactive.
`CN(Cc1ccccc1)C(=O)c1c[nH]c2ccc(S(=O)(=O)N3CCOCC3)cc2c1=O` gave HTT aggregate inactive, ALDH1A1 block inconclusive, JMJD2E inh inconclusive, HPGD inh inconclusive and LMNA splice mod inactive.
`COc1ccc(C)cc1NC(=O)CSc1nc(=O)n(Cc2cccnc2)c2c1CCC2` gave LMNA splice mod inactive.
Screening CCn1cc(C(=O)NCC2CCCO2)c(=O)c2cc(S(=O)(=O)N3CCCCCC3)ccc21 (configuration not stated) returned HTT aggregate inactive, ALDH1A1 block 4.47µM, JMJD2E inh inactive, HPGD inh inactive, HTT ATP protect inactive and LMNA splice mod inactive.

Bioassay records from PubChem.
